# KB-V1 cytotox – qHTS assay for MDR1-selective chemotherapeutics: Primary screen using the drug-selected MDR subline cells KB-V1; KB-V1 MDR cells viability, CellTiter-Glo, 72 h; Potency, µM (highest dose often 46.1 µM), hits mostly cytotoxic; hit rate 3.4% among 400,000; also: % is scaled to controls: 0 for no effect and ±100 for the full control effect; nearly all actives have a fitted effect of over 60% in size
#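 Readout: CellTiter-Glo luminescence, 10 min after addition. Cells: KB-V1 MDR subline, 72 h at 37 degrees C with compound. Analysis: corrected, normalized data fitted to concentration-effect curves.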
# SW480 rereplic – A quantitative high throughput screen for small molecules that induce DNA re-replication in SW480 colon adenocarcinoma cells; hit rate 1.8% among 340,000; AID 624297, 2012; Potency, µM (series often up to 46.1 µM), without a hit: top-dose re-replication activation, actives largely listed as activators; SW480 DNA re-replication, Hoechst DNA content imaging, 48 h; also: % of control where 0% means no effect; nearly all actives have a fitted effect of over 55% in size
#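 Compounds, transferred as 23 nL by pin tool, were incubated with cells for 48 hr; DNA content per nucleus was then quantified by Hoechst staining and fluorescence plate imaging.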
# HT1080 IDH1KD tx – qHTS for induction of synthetic lethality in tumor cells producing 2HG: qHTS for the HT-1080-IDH1KD cell line | HT-1080 IDH1 knockdown viability, ATP luminescence, 48 h | Potency, µM (doses to about 46.1 µM), for the others: at the top dose activity, negative = toxicity, hits mostly cytotoxic | hit rate 2% among 360,000 | AID 686971, 2013;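 also: 0% = DMSO wells and -100% = cell-free medium wells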
#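 % activity derives from luminescence (CellTiter-Glo), normalised to DMSO and no-cell wells. HT-1080-IDH1KD cells, 750/well, had 48 h compound exposure at 37 °C.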
# HT1080NT lethal – qHTS for induction of synthetic lethality in tumor cells producing 2HG: qHTS for the HT-1080-NT fibrosarcoma cell line; HT-1080-NT fibrosarcoma viability, CellTiter-Glo ATP luminescence, 48 h; Potency, µM (top dose mostly 46.1 µM), for inactives: at the top dose activity, negative = less viability, actives largely listed as cytotoxic; hit rate 1.6% among 360,000; AID 686970, 2013;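 also: NT is the 2HG producing partner of a matched IDH1 knockdown line; 0% = DMSO-treated cells and -100% = media-only wells without cells; nearly all actives have a fitted effect of over 55% in size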
#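 Toxicity toward the 2HG-producing NT line was scored as %Activity, normalised to DMSO and no-cell wells, from CellTiter-Glo luminescence after 48 hours' treatment.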
# KB-3-1 tox – qHTS assay for MDR1-selective chemotherapeutics: Primary screen using the parental adenocarcinoma cell KB-3-1. KB-3-1 viability, CellTiter-Glo ATP luminescence, 72 h. Potency, µM (top dose mostly 46.1 µM), usual class: cytotoxic. hit rate 1.4% among 400,000. AID 1347075, 2019; also: % is scaled to controls: 0 for no effect and ±100 for the full control effect; nearly all actives have a fitted effect of over 60% in size
#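 Here the drug-naive KB-3-1 line serves as comparator for MDR sub-line selectivity; cells received compound titrations, 72 h at 37 °C, then CellTiter-Glo readout.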
# MCF10A rereplic – A quantitative high throughput screen for small molecules that induce DNA re-replication in MCF 10a normal breast cells; MCF 10A DNA re-replication, Hoechst nuclear intensity, 48 h; Potency, µM (top dose mostly 46.1 µM), inactives show at the top dose activity, positive = re-replication, most hits filed as activators; hit rate 2.9% among 350,000; also: % of control where 0% means no effect; nearly all actives have a fitted effect of over 50% in size
# An asterisk follows results filed as active; i = inactive; ? = inconclusive; · = not tested or not shown; [ ] = dose if it differs, or a comment. A selection: hits, their analogues and other compounds. The true share with any hit is near 7.9%. Calls follow the shape of the dose curve; as a rule, active = well fitted curve in the direction sought with a large enough effect; inconclusive = small, poorly fitted or top-dose-only effect, or another doubt; inactive = no such curve, though single readings can be large; an effect the other way counts as inactive or inconclusive. Potency is read from the fitted curve at half-maximal effect.
SMILES,KB-V1 cytotox,SW480 rereplic,HT1080 IDH1KD tx,HT1080NT lethal,KB-3-1 tox,MCF10A rereplic
CCSc1nc2c(c(=O)[nH]c(=O)n2C)n1Cc1ccc(Cl)cc1,7.3µM*,0%,-10%[9.24 µM],-8%,?,5%
COc1ccc(-c2noc(CN(C)S(=O)(=O)c3ccc(Cl)cc3)n2)cc1OC,7.3µM*,-2%,-27%,-15%,?,1%
CCc1nc2c(OCc3ccc(C#N)cc3)cccn2c1N(C)C(=O)C(C)C,i,·,7%,16%,i,·
O=C1CC(c2cccs2)Cc2nc(NCC3CCCO3)ncc21 (stereo not given),16µM*,-4%,3%,12%,i,20%
CCS(=O)(=O)N1Cc2ccccc2CC1C(=O)Nc1nnc(SCc2ccc(F)cc2)s1 (stereo not given),4.1µM*,?,-11%,-16%,i,?
O=C(NCCCN1CCOCC1)c1cc(-c2ccccc2)nc2ccccc12,i,-4%,5%,0%,i,6%
Cc1ccc(C2=NOC3(CC(=O)N(c4ccc(C)cc4)C3=O)C2)cc1 (stereo not given),?,-5%[9.22 µM],14%,13%,i,3%
CCOc1cc(/C=C\c2[nH]c(=O)[nH]c(=O)c2[N+](=O)[O-])ccc1OC(C)CC (stereo not given),i,23µM*,?,10µM*,i,?
CN=C(NC(=O)Nc1c(C)cccc1C)NC(=O)Nc1c(C)cccc1C,i,-7%,4%,-1%,i,-3%
COc1ccc(OC)c(/C=C/c2ccc3ccccc3[n+]2C)c1,i,·,·,·,?,·
CCN(C(=O)c1coc(=O)c(Br)c1)c1ccc2c(c1)OCO2,i,?,?,?,i,13µM*
CCOCCOC(=O)c1[nH]c2c(c1C)C(=O)CC(c1ccccc1)C2 (stereo not given),1µM*,0.52µM*,0.26µM*,0.15µM*,0.92µM*,?
COCCN(Cc1cc2cc(C)cc(C)c2nc1Cl)C(=O)Nc1ccccc1,5.8µM*,?,7.1µM*,10µM*,?,6%
Cc1cc(C)cc(NC(=O)COc2cccc3c(=O)n(C)ccc23)c1,i,·,·,·,i,·
CCOc1cccc(C2C(C(=O)c3ccco3)=C(O)C(=O)N2c2nnc(C)s2)c1 (stereo not given),i,5.8µM*,-9%,0%[9.24 µM],i,-5%
CCOc1cc(CNCCO)cc(Br)c1OCc1cccs1,i,3%,11µM*,?,i,-3%
O=C(CSc1ncn(-c2ccccc2)n1)Nc1nc2ccccc2s1,18µM*,19%,-7%,-14%,i,?
Cn1c(-c2cccc(OCc3ccccc3)c2)nc2c1c(=O)[nH]c(=O)n2Cc1ccccc1,?,0%,11%,11%,15µM*,?
COc1ccc(NC(=O)C2Cc3c(-c4ccc(NC(C)=O)cc4)ccnc3O2)cc1 (stereo not given),i,·,-22%,-13%,i,·
O=C(C[C@@H]1CC[C@H](NC(=O)c2ccc3c(c2)OCO3)[C@@H](CO)O1)NCc1ccc(F)cc1,i,·,9%,2%,i,·
Cc1ccc(N(Cc2cc3ccccc3[nH]c2=O)C(=O)c2cccs2)cc1C,?,?,17%,14%,i,-4%
COc1ccc2[nH]c3c(N4CCC(O)(c5cccc(C(F)(F)F)c5)CC4)ncnc3c2c1,18µM*,?,21µM*,?,13µM*,?
CC(OC(=O)CNC(=O)c1cccs1)C(=O)Nc1ccc(S(N)(=O)=O)cc1 (stereo not given),i,-5%,-1%,-4%,i,-1%
COc1cc(NC(=O)CN2CCCN(Cc3cccc(F)c3)S2(=O)=O)cc(OC)c1,i,·,·,·,i,·
CCc1ccc(NC(=O)C2CCN(c3ccc(Sc4ccc(C)cc4)nn3)CC2)cc1,i,·,·,·,i,·
SMILES,KB-V1 cytotox,SW480 rereplic,HT1080 IDH1KD tx,HT1080NT lethal,KB-3-1 tox,MCF10A rereplic
CCN(CC)C(=O)CNC(=S)N(CCCN1CCOCC1)Cc1cccs1,7.3µM*,-154%,22%,9%,i,17%
CCOC(=O)CCCCC(=O)c1[nH]c(=O)[nH]c1CSc1nnc2c3ccccc3n(C(C)C)c2n1,15µM*,-6%,-19%,-20%,i,23%
COc1cccc(C(NC(=O)c2ccccc2F)NC(=O)c2ccccc2F)c1,i,-3%,-1%,7%,i,11%
COCCCNc1ccn2nc(-c3ccc(Cl)cc3)cc2n1,i,·,-9%,22%,i,·
CC(C)n1c(=NC(=O)c2ccco2)c(C#N)cc2c(=O)n3ccccc3cc21,i,13µM*,?,-23%,?,8.9µM*
COc1cc(NS(=O)(=O)c2ccc(Br)cc2)c(OC)cc1NC(=O)c1ccco1,8.2µM*,6%,0%,-2%,i,-1%
COc1ccc(OC)c(N(CC(=O)Nc2cccnc2)S(=O)(=O)c2ccccc2)c1,?,-21%,3.3µM*,6.5µM*,i,2%
CCN(CC)S(=O)(=O)c1ccc(N2CCOCC2)c(NC(=O)c2[nH]c(C)c(C(C)=O)c2C)c1,?,2%,?,-10%,i,2%
COc1ccc(S(=O)(=O)N2CCN(C(=O)CCc3c[nH]c4ccccc34)CC2)cc1,i,-1%,0%,10%,i,7%
Cc1ccccc1Cn1cc(NC(=O)CSc2nc3c(c(C(F)(F)F)n2)CCc2ccccc2-3)cn1,i,17%,6%,2%,i,19%
O=S(=O)(NCCc1csc(-c2ccc(F)cc2)n1)c1ccc(Cl)cc1,i,·,·,·,?,·
COc1ccccc1CNc1nc(NCc2ccc(C)cc2C)c2sccc2n1,?,·,?,?,i,·
Cc1ccc(S(=O)(=O)NCC(=O)Nc2cccnc2)cc1C,i,-1%,8%,-1%,i,-2%
COCCNC(=O)C1(C)CCCN(Cc2ccc(Cl)nc2)C1 (stereo not given),i,·,12%,?,i,·
CCN(CCCNC(=O)c1cc(Nc2ccc(OC)cc2OC)nc2ccccc12)c1cccc(C)c1,i,·,·,·,i,·
Cc1cc(C)cc(NC(=O)CSc2nncn3c2cc2occc23)c1,i,·,·,·,i,·

# Assay outcomes: PubChem, National Center for Advancing Translational Sciences (NCATS)
